# Pf growth 96h: Primary qHTS for delayed death inhibitors of the malarial parasite plastid, 96 hour incubation. P. falciparum luciferase reporter growth, 96 h. Potency, µM (top dose mostly 28.7 µM), without a hit: top-dose activity change, negative = inhibition, actives largely listed as inhibitors. actives 6.9% (n = 320,000). AID 504834, 2011; note: potency is the fitted concentration of half-maximal effect; % is set by controls: 0 for no effect and ±100 for the full control effect
#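 P. falciparum expressing integrated firefly luciferase grown in erythrocytes (2% hematocrit, 0.05% parasitemia final) with compounds for 96 hours at 37 C, 5% CO2. Growth inhibition read as loss of luminescence after adding luciferase detection reagent.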
# Pf growth 48h: Primary qHTS for delayed death inhibitors of the malarial parasite plastid, 48 hour incubation; P. falciparum luciferase growth in erythrocytes, 48 h; AID 504832, 2011; Potency, µM (titrated, usually from 28.7 µM), for the others: at the highest dose activity change, negative = inhibition, most hits filed as inhibitors; actives 5.9% (n = 310,000); note: potency is the fitted concentration of half-maximal effect; % is set by controls: 0 for no effect and ±100 for the full control effect
#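 Luciferase-expressing parasites in RBCs, 2% Hct / 0.1% parasitemia final; RPMI 1640 + 0.5% Albumax; 37 C, 5% CO2, one generation; luminescence read-out, lower signal = inhibition.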
# CHX counter-1: Cycloheximide Counterscreen for Small Molecule Inhibitors of Shiga Toxin; cell reporter, cycloheximide protein synthesis inhibition counterscreen; max response, %; actives 12% (n = 300,000); in the data active = max response mostly above about 13%, no sharp cut-off; inactive = mostly below about 14%; note: read at 38.3 µM for the half of the compounds with a filed dose; 0% is about no effect
# Shiga inhibitor: A qHTS for Small Molecule Inhibitors of Shiga Toxin; Vero cells, Shiga toxin protein synthesis inhibition reporter; inhibition, % at 38.7 µM; actives 9.2% (n = 290,000); in the data active = inhibition mostly above about 28%, no sharp cut-off; inactive = mostly below about 43%; note: 0% is about no effect
# LmPK inhibitor: qHTS Assay for Inhibitors of Leishmania Mexicana Pyruvate Kinase (LmPK); Q27686; purified LmPK, Kinase-Glo ATP luminescence, 1 h; Potency, µM (series often up to 57.5 µM), without a hit: top-dose activity change, negative = inhibition, usual class: inhibitors; actives 0.37% (n = 290,000); note: potency is the fitted concentration of half-maximal effect; % is set by controls: 0 for no effect and ±100 for the full control effect
# Target sequence (Q27686 whole entry, looked up): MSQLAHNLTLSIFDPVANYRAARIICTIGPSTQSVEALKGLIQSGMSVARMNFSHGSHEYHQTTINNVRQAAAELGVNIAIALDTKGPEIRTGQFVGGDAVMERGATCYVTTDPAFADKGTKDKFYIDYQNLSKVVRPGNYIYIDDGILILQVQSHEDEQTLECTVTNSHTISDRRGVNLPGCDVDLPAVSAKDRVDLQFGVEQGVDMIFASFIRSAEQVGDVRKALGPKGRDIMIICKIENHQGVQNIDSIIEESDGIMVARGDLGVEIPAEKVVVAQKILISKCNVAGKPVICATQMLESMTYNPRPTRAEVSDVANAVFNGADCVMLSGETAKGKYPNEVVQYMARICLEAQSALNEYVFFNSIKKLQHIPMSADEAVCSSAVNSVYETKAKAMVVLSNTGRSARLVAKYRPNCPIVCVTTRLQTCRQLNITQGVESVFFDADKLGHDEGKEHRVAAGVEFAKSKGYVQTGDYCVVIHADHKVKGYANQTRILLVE
#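 Purified LmPK (0.1 nM) with 0.5 mM PEP and 0.1 mM ADP in imidazole buffer pH 7.2 with MgCl2/KCl, 1 h at room temperature. ATP formed was read by luciferase luminescence and normalized to no-enzyme and uninhibited controls.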
# CHX counter-2: Cycloheximide Counterscreen for Small Molecule Inhibitors of Shiga Toxin (Confirmatory) | Potency, µM (titrated, usually from 38.3 µM), inactives show at the top dose activity (activation), hits mostly activators | actives 3% (n = 510) | Cycloheximide counterscreen, protein synthesis reporter, Shiga toxin assay | shares compounds with Shiga inhibitor; calls by dose curve; note: potency is the fitted concentration of half-maximal effect; 0% is about no effect
# Starred values were filed as active, the others as inactive; ? = inconclusive; nt = not tested or not shown; + = active, no number; ! = a repeat was not active; [ ] = dose if it differs, or a comment. Sampled rows, rich in hits. Any-hit rate of the full collection: about 22%. Unless noted, calls come from the whole dose curve; as a rule, active = well fitted inhibition curve with a large enough effect; inconclusive = small, poorly fitted or top-dose-only effect, or another doubt; inactive = no such curve, though single readings can be large or run the other way.
SMILES,Pf growth 96h,Pf growth 48h,CHX counter-1,Shiga inhibitor,LmPK inhibitor,CHX counter-2
CC(=O)Nc1ccc2c(c1)CCCC2,43%,26%,-3,20*,-1%,0%
CCn1cc(C(=O)NCc2ccccc2Cl)cn1,-22%,18%,8,+,10%,0%
CCC(=O)N1CCc2cc(S(=O)(=O)NC(C(=O)N3CCN(c4ccc(F)cc4)CC3)C(C)C)ccc21 (stereo not drawn),-2%,?,-3,17*,0%,-3%
CCN(CC)C(=O)CCCc1c[nH]c2ccccc12,0%,0%,9,52*,0%,5%
COc1ccc(C)cc1S(=O)(=O)N(CC(N)=O)Cc1ccccc1,15%,-13%,-1,-17,0%,nt
CCOC(=O)C1CCCN(C(=O)c2cc(Nc3ccc(OC)c(OC)c3)nc3ccccc23)C1 (stereo not drawn),?,?,10,38*,-1%,4%
Cc1ccccc1-n1c(C)cc(/C=C2/C(=N)N3C(c4ccccc4)=CSC3=NC2=O)c1C,?,-3%,8,17,0%,nt
Cc1cccc(C(=O)NCC(=O)OCC(=O)c2ccc(Cl)s2)c1,-25%,12%,-1,-10,-10%,nt
CC(C)Oc1ccccc1NC(=O)CSc1nc2ccccc2c(=O)n1C,6%,-27%,7,1,-4%,nt
CCc1ccc(NC(=O)COC(=O)/C=C/c2c(C)nn(C3CCS(=O)(=O)C3)c2Cl)cc1 (stereo not drawn),1%,-4%,-1,10,-3%,nt
COC(=O)c1c(NC(=O)c2ccco2)sc(C)c1C,nt,6%,-3,-11,2%,nt
Cc1ccc(SC2CC(=O)N(c3ccc4c(c3)OCCO4)C2=O)cc1 (stereo not drawn),-32%[5.75 µM],22%,1,7,6%,nt
CC(C)(C)c1ccc(Cn2ccc(-c3ccc4c(c3)OCO4)n2)cc1,?,-4%,4,43,3%,nt
CCn1c(/C=C/c2ccccc2)nc2ccccc2c1=O,0%,-25%,2,19,5%,nt
CC(C)NC[C@H]1CCc2cc(CO)c([N+](=O)[O-])cc2N1,-12%[12.8 µM],-10%[12.8 µM],nt,nt,nt,nt
CC(C)(C)c1cc(CCC(=O)N2CCC2)cc(C(C)(C)C)c1O,24%,26%,14,14*,-9%,5%
CN(C)CCCN(C(=O)CCc1ccccc1)c1nc2ccc(F)cc2s1,?,?,-3,-10,-4%,nt
S=c1nc(C2CC2)n(-c2ccccc2)[nH]1,6%,-6%,5,-1,-15%,nt
Cc1ccc(NC(=O)c2ccc(Cn3cc(Br)cn3)o2)cc1,7%,-12%,8,38*,1%,3%
O=C(CC(c1ccccc1)c1cc(Cl)ccc1O)N1CCCC1 (stereo not drawn),?,?,5,57*,2%,-2%
CCCC[C@@H]1CNC(=S)N1CCCC,-25%,-10%,-2,-6,2%,nt
COc1ccc(NC(=O)c2cccc(S(=O)(=O)NCc3ccccc3)c2)cc1S(N)(=O)=O,-28%,?,nt,nt,nt,nt
CCCn1c(C)cc(/C=C(\C#N)C(=O)OCC(=O)Nc2ccc(OC)c(Cl)c2)c1C,?,7%,12,61*,0%,4%
N#Cc1ccc(N=c2ssnc2Cl)cc1,12µM*!,43%,2,28*,-2%,0%
NS(=O)(=O)c1ccc(CCNC(=O)c2ccc(NC3=NC4CS(=O)(=O)CC4S3)cc2)cc1 (stereo not drawn),49%,14%,-4,114*,-2%,-1%
SMILES,Pf growth 96h,Pf growth 48h,CHX counter-1,Shiga inhibitor,LmPK inhibitor,CHX counter-2
COC(=O)c1ccc(COc2ccc(C3C4=C(CCCC4=O)Nc4onc(C)c43)cc2)cc1 (stereo not drawn),?,?,7,47*,6%,?
O=C(NCCC1=CCCCC1)C1CCN(S(=O)(=O)c2cccc3cccnc23)CC1,?,-14%,9,+,-1%,3%
Cc1cc(C(=O)COC(=O)CNS(=O)(=O)c2ccc3ccccc3c2)c(C)n1-c1ccccc1,57%,20%,10,+,0%,5%
O=C(N/N=C\c1ccc[nH]1)c1cncc(Br)c1,18%,38%,1,-2,-5%,nt
Cc1cc(C(=O)CSc2nncs2)c(C)n1-c1c(C)n(C)n(-c2ccccc2)c1=O,nt,9%,3,-11,-2%,nt
CC(=O)c1ccccc1Oc1ncnc(N)c1[N+](=O)[O-],-21%,-1%,2,29*,3%,0%
COc1ccc(C)cc1NC(=O)c1ccc(S(=O)(=O)N2CCCCC2)cc1,0%,?,5,25*,4%,-2%
COCCOC(=O)c1c(C)oc2ccc(OCc3ccccc3)cc12,-22%,-9%,-4,-5,6%,nt
O=C(Nc1ccnn1C1CCN(C(=O)c2cccc(Cl)c2)CC1)C1CCOC1 (stereo not drawn),16%,8%,-3,-14,-8%,nt
Cc1cccc(NC(=O)C2CCCC2)c1,-13%,2%,-3,36*,5%,3%
CN1CCN(c2ccc(NC(=O)c3ccc(C(F)(F)F)cc3)cn2)CC1,?,?,13,-4,-3%,nt
Cc1cc(C)nc(SCc2ccc(C(=O)N/N=C3\CCCC(=O)C3)cc2)n1,?,?,-2,-5,1%,nt
COc1cccc(C(C(=O)NC2CCCC2)N(C(=O)c2ccco2)C2CC2)c1OC (stereo not drawn),62%,-1%,-2,35*,-3%,2%
O=C(c1ccc2c(c1)OCO2)C1CCCN(C(=O)C2CCOCC2)C1 (stereo not drawn),12%,13%,8,16,-1%,nt
COCCCn1c(SCC(=O)OC2CCCCC2)nnc1-c1cccs1,-32%,-16%,-1,86*,12%,-2%
COc1ccc(S(=O)(=O)NNC(N)=S)cc1,24%,22%,-2,3,4%,nt
Cc1cc(C(=O)COC(=O)c2cc(Cl)c(O)c(Cl)c2)c(C)n1C,16%,-5%,nt,nt,nt,nt
COc1ccc(S(=O)(=O)NCC(=O)NCc2cc(=O)n(C)c(=O)n2C)cc1,58%,9%,-2,-3,-10%,nt
CNC(=O)CSc1nnc(-c2cc(C)cc(C)c2)o1,12%,14%,1,27*,0%,1%

# Source: PubChem BioAssay
